Reference: PubChem BioAssay AID1053133 (Broad Institute, 2014)
Hit rate of the full screen: of about 89,000 compounds, about 10 (0.01%) were called active. About 10% were inconclusive and are not listed. Rule as the data show it: active = activity change below about -37% (passing the limit was not always enough); inconclusive = no clear call, values can overlap the other calls; tested in A549 cells. These entries were drawn from the full list.

Assay: blocks a specific stage of Vaccinia orthopoxvirus infection, primary screen, cell-based, single point (AID 1053133)
Conditions: Vaccinia-infected cells, mCherry/Venus stage reporter fluorescence, stronger effect = lower value, concentration not given here; activity change (Venus): measured here: Venus reporter, other viral stage
For `CO[C@H]1CN(C)C(=O)c2cc(NC(=O)C3CCC3)ccc2OC[C@H](C)N(CC2CCCCC2)C[C@@H]1C`, the activity change (Venus) was 3.14% and the activity change (mCherry) was -9.01% (inactive).
For `COc1ccc2c3c(n(C)c2c1)[C@H](CO)N(C)CC31CCN(C(=O)Nc2cccc(F)c2)CC1`, the activity change (Venus) was -8.96% and the activity change (mCherry) was -16.1% (inactive).
In the case of `CC(C)NC(=O)N1CC(=O)N2[C@@H](CO)[C@H](c3ccc(C#CCN(C)C)cc3)[C@@H]2C1`, the activity change (Venus) is reported as 7.94% and the activity change (mCherry) is reported as 9.18% (inactive).
With `O=C(C[C@H]1C[C@H]2c3cc(NC(=O)Nc4ccc(C(F)(F)F)cc4)ccc3O[C@H]2[C@@H](CO)O1)NCCc1ccccc1` the activity change (Venus) was 9.77% and the activity change (mCherry) was 6.8% (inactive).
In the case of `O=C(Nc1ccccc1)N1C[C@@H]2[C@H](c3ccccc31)[C@H](CO)N2C(=O)c1ccccn1`, the activity change (Venus) is reported as 5.62% and the activity change (mCherry) is reported as 10.2% (inactive).
With `Cc1ccc(S(=O)(=O)N(C)C[C@@H]2Oc3ccc(NS(=O)(=O)c4ccc(F)cc4)cc3CC(=O)N([C@@H](C)CO)C[C@H]2C)cc1` the activity change (Venus) was -2.68% and the activity change (mCherry) was 2.93% (inactive).
With `COc1ccccc1NC(=O)N[C@H]1CC[C@H](CCn2cc(-c3cccnc3)nn2)O[C@@H]1CO` the activity change (Venus) was 7.22% and the activity change (mCherry) was -4.31% (inactive).
For `COc1ccc(-c2cn(CC[C@@H]3CC[C@@H](NC(=O)CCN4CCCCC4)[C@@H](CO)O3)nn2)cc1`, the activity change (Venus) was 11.2% and the activity change (mCherry) was 5.57% (inactive).
For `O=C(Cc1ccccn1)N[C@@H]1CC[C@H](CCn2cc(-c3ccc(F)cc3)nn2)O[C@@H]1CO`, the activity change (Venus) was -0.00768% and the activity change (mCherry) was 11% (inactive).
For `Cc1ccc(S(=O)(=O)N[C@@H]2CC[C@@H](CCn3cc(C(C)C)nn3)O[C@H]2CO)cc1`, the activity change (Venus) was 2.74% and the activity change (mCherry) was -0.697% (inactive).
For `COc1ccc2c3c(n(C)c2c1)[C@H](CO)N(C(=O)c1ccc(F)cc1)CC31CCN(C(C)=O)CC1`, the activity change (Venus) was 7.75% and the activity change (mCherry) was 25% (inactive).
In the case of `COC(=O)C[C@@H]1CC[C@@H]2[C@H](COc3ccc(NC(=O)Nc4cccc(F)c4)cc3C(=O)N2C)O1`, the activity change (Venus) is reported as 6.13% and the activity change (mCherry) is reported as 6.13% (inactive).
In the case of `CCNC(=O)[C@@H]1[C@@H](CO)[C@@H]2Cn3c(ccc(C4=CCCCC4)c3=O)[C@@H]2N1Cc1ccccc1F`, the activity change (Venus) is reported as -3.86% and the activity change (mCherry) is reported as 2.73% (inactive).
With `O=C(Nc1cc(F)ccc1F)N[C@H]1CC[C@H](CCn2cc(C3CCCC3)nn2)O[C@@H]1CO` the activity change (Venus) was -13.1% and the activity change (mCherry) was -6.78% (inactive).
For `C[C@H]1CN([C@@H](C)CO)C(=O)c2cc(C3=CCCC3)cnc2O[C@H]1CN(C)C(=O)Nc1ccc(F)cc1`, the activity change (Venus) was 6.92% and the activity change (mCherry) was 7.38% (inactive).
With `C[C@@H]1CN([C@@H](C)CO)C(=O)c2cc(NC(=O)C3CCCCC3)ccc2O[C@@H](C)CCCCO[C@H]1CN(C)C(=O)Nc1ccc2c(c1)OCO2` the activity change (Venus) was 1.19% and the activity change (mCherry) was 1.01% (inactive).
For `CC(C)NC(=O)N1[C@H](C(=O)N2CCc3ccccc3C2)[C@@H](CO)[C@@H]2Cn3c(cccc3=O)[C@@H]21`, the activity change (Venus) was 7.39% and the activity change (mCherry) was 13.3% (inactive).
For `CCN1[C@@H]2Cn3c(ccc(C4=CCCCC4)c3=O)[C@H]1[C@@H](C(=O)N1CCCCC1)[C@@H]2CO`, the activity change (Venus) was -4.76% and the activity change (mCherry) was -0.187% (inactive).
In the case of `C[C@H]1CN([C@@H](C)CO)C(=O)c2cc(/C=C/c3ccccc3)cnc2O[C@@H]1CN(C)C(=O)NC1CCCCC1`, the activity change (Venus) is reported as -19.2% and the activity change (mCherry) is reported as -26.2% (inactive).
For `CS(=O)(=O)N1CC(=O)N2[C@@H](CO)[C@@H](c3ccc(C#CCC4CCCC4)cc3)[C@@H]2C1`, the activity change (Venus) was -6.84% and the activity change (mCherry) was -14.6% (inactive).
With `COc1ccc(CN2[C@@H](CO)[C@@H]3c4ccccc4N(C(=O)Nc4ccccc4)C[C@@H]32)cc1` the activity change (Venus) was -11.3% and the activity change (mCherry) was -12.7% (inactive).
For `CCS(=O)(=O)Nc1ccc2c(c1)C(=O)N(C)[C@H]1CC[C@H](CC(=O)NCc3ccccc3F)O[C@H]1CO2`, the activity change (Venus) was 8.23% and the activity change (mCherry) was -6.34% (inactive).
For `O=C(C[C@H]1C=C[C@H](NC(=O)CC2CC2)[C@@H](CO)O1)NCc1ccccc1`, the activity change (Venus) was 4.6% and the activity change (mCherry) was 4.83% (inactive).
In the case of `Cc1noc(C)c1NC(=O)N[C@@H]1CC[C@H](CCNC(=O)C2CCC2)O[C@@H]1CO`, the activity change (Venus) is reported as 3.06% and the activity change (mCherry) is reported as -10.7% (inactive).
For `CO[C@H]1CN(C)C(=O)c2ccc(NC(=O)C3CC3)cc2OC[C@@H](C)N(Cc2ccc(F)cc2)C[C@@H]1C`, the activity change (Venus) was -14.9% and the activity change (mCherry) was -29.4% (inactive).
For `CC(=O)N1[C@@H]2Cn3c(ccc(C4=CCCC4)c3=O)[C@H]1[C@@H](C(=O)NC1CCC1)[C@@H]2CO`, the activity change (Venus) was 2.6% and the activity change (mCherry) was 11.3% (inactive).
In the case of `O=C(Cc1cccnc1)N1CC(=O)N2[C@H](CO)[C@H](c3ccc(C#CC4CCCC4)cc3)[C@@H]2C1`, the activity change (Venus) is reported as -12.7% and the activity change (mCherry) is reported as -12.6% (inactive).
In the case of `O=C(N[C@@H]1CC[C@H](CCn2cc(-c3ccccn3)nn2)O[C@@H]1CO)c1ccccc1`, the activity change (Venus) is reported as -0.983% and the activity change (mCherry) is reported as 0.892% (inactive).
In the case of `O=C(NC[C@H]1CC[C@H]2[C@H](CN2Cc2cccc(Cl)c2)O1)C1CC1`, the activity change (Venus) is reported as 6.08% and the activity change (mCherry) is reported as 4.96% (inactive).
In the case of `CN(C)C(=O)c1cccc(-c2ccc3c(c2)[C@@H]2[C@@H](CCN2Cc2nccs2)[C@@H](CO)N3)c1`, the activity change (Venus) is reported as -3.17% and the activity change (mCherry) is reported as -14.5% (inactive).
In the case of `O=C(C[C@@H]1CC[C@@H]2[C@H](COC[C@H](O)CN2Cc2ccc(F)cc2)O1)NCc1ccncn1`, the activity change (Venus) is reported as 9.14% and the activity change (mCherry) is reported as 13.7% (inactive).
With `CN1CCN(C(=O)C[C@H]2CC[C@H]3[C@@H](COC[C@H](O)CN3CC3CCCC3)O2)CC1` the activity change (Venus) was -10.7% and the activity change (mCherry) was -14.5% (inactive).
With `CCCc1cn(CC[C@@H]2CC[C@@H](NC(=O)CCN3CCCCC3)[C@H](CO)O2)nn1` the activity change (Venus) was 6.3% and the activity change (mCherry) was 4.68% (inactive).
In the case of `COc1ccc(-c2cn(CC[C@H]3CC[C@@H](NC(=O)CCN4CCCCC4)[C@H](CO)O3)nn2)cc1`, the activity change (Venus) is reported as 12% and the activity change (mCherry) is reported as 0.142% (inactive).
With `N#C[C@@H]1[C@H](c2ccccc2-c2cccc(F)c2)[C@@H](CO)N1C(=O)CN1CCOCC1` the activity change (Venus) was 4.69% and the activity change (mCherry) was 12.6% (inactive).
For `CO[C@H]1CN(C)C(=O)c2ccc(NC(=O)c3ccccc3F)cc2OC[C@H](C)N(C(=O)c2ccccc2F)C[C@H]1C`, the activity change (Venus) was 2.58% and the activity change (mCherry) was -1.92% (inactive).
For `Cc1cc(C(=O)Nc2ccc3c(c2)C(=O)N(C)[C@@H]2CC[C@@H](CC(=O)NC4CCCC4)O[C@@H]2CO3)no1`, the activity change (Venus) was 8.29% and the activity change (mCherry) was 8.19% (inactive).
For `O=C(C[C@@H]1CC[C@@H]2[C@H](COC[C@H](O)CN2C(=O)Nc2cccc(Cl)c2)O1)NCCCN1CCOCC1`, the activity change (Venus) was 5.06% and the activity change (mCherry) was 10% (inactive).
